# Laboratory results taken from paper PMC7862700, “An all-to-all approach to the identification of sequence-specific readers for epigenetic DNA modifications on cytosine”.
# Columns and labels:
# Assay in all cases: DAPPL (digital affinity profiling via proximity ligation, sequencing); 10 mM Tris-HCl pH 7.5, 50 mM NaCl, 1 mM DTT, 4% glycerol, room temperature, 30 min; GST-TFs on glutathione beads, 16-mer random dsDNA library, 0.1% formaldehyde crosslink after washing; high values mean tight binding
# Conditions in all cases: protein: recombinant; tags: N-terminal GST; dsDNA, one strand shown
# ELK1 = target: T1, ELK1 (Homo sapiens, UniProt P19419 1-428)
# T1 sequence: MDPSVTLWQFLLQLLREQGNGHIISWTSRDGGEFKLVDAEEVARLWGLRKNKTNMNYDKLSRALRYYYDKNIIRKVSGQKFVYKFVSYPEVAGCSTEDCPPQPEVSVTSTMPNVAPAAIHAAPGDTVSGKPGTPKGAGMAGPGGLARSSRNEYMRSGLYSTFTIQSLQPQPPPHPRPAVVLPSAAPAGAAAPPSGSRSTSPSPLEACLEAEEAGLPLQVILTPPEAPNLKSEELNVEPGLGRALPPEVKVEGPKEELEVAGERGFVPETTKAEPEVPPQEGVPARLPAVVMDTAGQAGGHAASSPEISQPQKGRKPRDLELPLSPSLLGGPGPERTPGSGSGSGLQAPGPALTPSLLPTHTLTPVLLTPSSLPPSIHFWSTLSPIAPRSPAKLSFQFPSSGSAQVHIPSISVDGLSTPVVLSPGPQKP
# Outline: (§1)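 Binding signal is defined as a hexamer's read frequency for one factor over its frequency for the tag-only sample. To obtain reads, GST-fused human transcription factors were expressed in yeast, captured on glutathione beads, barcoded with DNA and pooled with that sample. Pools met 200 nmole of a 16-mer random double-stranded DNA library in Tris/NaCl/DTT/glycerol buffer for 30 min at room temperature before washing, 0.1% formaldehyde crosslinking, proximity ligation (BsaI/T4 ligase, 1 h, 37 °C), PCR and Illumina NextSeq500 sequencing.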
# GABPA = target: T2, GABPA (Homo sapiens, UniProt Q06546 1-454)
# T2 sequence: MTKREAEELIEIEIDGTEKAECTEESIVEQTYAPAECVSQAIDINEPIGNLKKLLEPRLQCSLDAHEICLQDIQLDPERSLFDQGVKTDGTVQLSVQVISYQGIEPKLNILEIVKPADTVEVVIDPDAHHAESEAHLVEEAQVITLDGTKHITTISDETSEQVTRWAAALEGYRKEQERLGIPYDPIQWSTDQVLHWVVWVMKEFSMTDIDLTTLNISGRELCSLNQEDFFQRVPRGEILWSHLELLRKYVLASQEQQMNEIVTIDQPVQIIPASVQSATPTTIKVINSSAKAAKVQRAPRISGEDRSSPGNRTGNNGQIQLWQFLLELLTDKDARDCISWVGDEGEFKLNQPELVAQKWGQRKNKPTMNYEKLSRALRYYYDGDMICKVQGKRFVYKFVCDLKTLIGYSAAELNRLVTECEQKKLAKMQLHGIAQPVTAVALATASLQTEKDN
# Outline: as §1
# ERG = target: T3, ERG (Homo sapiens, UniProt P11308 1-479)
# T3 sequence: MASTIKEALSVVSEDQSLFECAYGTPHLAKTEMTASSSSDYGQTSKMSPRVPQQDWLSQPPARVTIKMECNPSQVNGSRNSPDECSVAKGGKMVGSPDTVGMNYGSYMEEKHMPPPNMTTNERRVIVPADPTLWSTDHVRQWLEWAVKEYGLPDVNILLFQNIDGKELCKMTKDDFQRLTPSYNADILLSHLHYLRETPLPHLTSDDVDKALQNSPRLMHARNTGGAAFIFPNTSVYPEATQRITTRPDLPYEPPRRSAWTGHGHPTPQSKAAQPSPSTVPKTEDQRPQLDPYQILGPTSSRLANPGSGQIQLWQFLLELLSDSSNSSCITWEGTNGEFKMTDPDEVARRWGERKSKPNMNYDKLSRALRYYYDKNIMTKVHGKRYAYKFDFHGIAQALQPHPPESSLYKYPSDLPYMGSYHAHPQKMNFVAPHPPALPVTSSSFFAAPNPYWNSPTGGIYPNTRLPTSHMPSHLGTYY
# Outline: as §1
# ELF1 = ELF1 (Homo sapiens, UniProt P32519 1-619)
# Chain of ELF1 (P32519 whole entry): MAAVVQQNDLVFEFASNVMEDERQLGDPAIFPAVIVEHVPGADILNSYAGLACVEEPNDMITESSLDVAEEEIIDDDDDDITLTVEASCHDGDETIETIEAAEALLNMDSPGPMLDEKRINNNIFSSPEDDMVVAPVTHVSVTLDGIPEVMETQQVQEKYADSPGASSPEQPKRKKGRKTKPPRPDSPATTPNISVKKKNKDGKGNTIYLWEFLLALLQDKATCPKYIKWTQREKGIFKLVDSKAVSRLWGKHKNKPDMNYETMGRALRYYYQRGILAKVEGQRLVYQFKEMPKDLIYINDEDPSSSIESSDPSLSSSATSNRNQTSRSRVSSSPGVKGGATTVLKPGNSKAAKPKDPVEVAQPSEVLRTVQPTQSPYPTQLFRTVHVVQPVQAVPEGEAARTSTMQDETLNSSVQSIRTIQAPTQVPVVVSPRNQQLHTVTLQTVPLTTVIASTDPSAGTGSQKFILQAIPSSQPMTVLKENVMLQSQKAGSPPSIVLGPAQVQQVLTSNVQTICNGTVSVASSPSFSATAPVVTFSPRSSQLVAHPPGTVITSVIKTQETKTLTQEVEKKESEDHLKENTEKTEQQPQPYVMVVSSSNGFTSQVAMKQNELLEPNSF
# Outline: as §1
# EHF = target: T4, EHF (Homo sapiens, UniProt Q9NZC4 1-300)
# T4 sequence: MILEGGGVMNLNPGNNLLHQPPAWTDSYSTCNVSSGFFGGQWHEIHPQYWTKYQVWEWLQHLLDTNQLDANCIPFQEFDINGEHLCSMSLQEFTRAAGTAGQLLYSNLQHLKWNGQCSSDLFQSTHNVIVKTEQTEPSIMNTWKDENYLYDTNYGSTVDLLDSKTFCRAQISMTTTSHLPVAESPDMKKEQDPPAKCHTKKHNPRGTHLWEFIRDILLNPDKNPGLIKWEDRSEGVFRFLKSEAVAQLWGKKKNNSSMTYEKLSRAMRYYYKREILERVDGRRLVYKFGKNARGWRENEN
# Outline: as §1
# SPIB = SPIB (Homo sapiens, UniProt Q01892 1-262)
# Chain of SPIB (Q01892 whole entry): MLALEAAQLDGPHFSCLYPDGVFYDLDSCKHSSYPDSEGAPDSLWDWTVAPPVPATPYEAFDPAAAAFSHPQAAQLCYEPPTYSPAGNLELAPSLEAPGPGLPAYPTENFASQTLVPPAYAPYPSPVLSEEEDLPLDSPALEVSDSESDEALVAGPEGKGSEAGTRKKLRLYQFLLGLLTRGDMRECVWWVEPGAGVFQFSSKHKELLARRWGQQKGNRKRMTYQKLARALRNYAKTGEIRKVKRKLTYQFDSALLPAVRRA
# Outline: as §1
# ELK3 = target: T5, ELK3 (Homo sapiens, UniProt P41970 1-407)
# T5 sequence: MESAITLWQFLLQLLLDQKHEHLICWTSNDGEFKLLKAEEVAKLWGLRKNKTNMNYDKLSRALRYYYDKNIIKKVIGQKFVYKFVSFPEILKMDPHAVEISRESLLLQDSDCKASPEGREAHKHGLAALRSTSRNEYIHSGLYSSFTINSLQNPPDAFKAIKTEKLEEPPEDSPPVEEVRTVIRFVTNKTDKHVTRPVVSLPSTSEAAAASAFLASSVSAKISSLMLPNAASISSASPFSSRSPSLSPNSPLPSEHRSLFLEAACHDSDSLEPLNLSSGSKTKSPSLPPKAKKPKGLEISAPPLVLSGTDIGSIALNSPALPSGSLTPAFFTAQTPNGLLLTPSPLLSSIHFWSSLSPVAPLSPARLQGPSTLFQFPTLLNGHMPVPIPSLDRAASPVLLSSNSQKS
# Outline: as §1
# SPIC = target: T6, SPIC (Homo sapiens, UniProt Q8N5J4 1-248)
# T6 sequence: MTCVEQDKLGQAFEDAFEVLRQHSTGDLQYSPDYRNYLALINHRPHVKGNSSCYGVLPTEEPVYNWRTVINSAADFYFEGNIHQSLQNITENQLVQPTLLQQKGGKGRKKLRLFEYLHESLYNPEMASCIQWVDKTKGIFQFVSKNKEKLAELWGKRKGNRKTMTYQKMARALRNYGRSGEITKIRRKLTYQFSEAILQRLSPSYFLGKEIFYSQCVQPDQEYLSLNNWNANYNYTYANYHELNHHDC
# Outline: as §1
# ELF4 = ELF4 (Homo sapiens, UniProt Q99607 1-663)
# Chain of ELF4 (Q99607 whole entry): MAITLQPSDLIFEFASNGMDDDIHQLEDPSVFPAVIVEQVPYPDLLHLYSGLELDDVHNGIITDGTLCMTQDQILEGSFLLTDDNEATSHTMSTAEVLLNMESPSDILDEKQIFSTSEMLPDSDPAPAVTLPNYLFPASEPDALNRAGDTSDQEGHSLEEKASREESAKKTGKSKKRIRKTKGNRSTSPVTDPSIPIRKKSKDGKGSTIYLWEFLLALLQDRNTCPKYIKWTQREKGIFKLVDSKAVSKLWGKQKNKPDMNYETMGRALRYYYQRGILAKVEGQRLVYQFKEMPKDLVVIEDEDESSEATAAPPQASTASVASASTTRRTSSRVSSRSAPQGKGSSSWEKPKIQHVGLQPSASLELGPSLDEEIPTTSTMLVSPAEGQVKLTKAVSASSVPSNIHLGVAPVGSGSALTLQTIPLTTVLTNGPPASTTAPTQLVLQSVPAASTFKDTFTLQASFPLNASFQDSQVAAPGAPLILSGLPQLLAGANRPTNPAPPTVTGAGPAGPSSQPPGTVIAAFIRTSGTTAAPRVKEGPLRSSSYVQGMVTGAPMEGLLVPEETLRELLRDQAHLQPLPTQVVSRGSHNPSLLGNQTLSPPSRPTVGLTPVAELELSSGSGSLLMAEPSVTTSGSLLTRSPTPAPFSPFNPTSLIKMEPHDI
# Outline: as §1
# ELK4 = target: T7, ELK4 (Homo sapiens, UniProt P28324-2 1-405)
# T7 sequence: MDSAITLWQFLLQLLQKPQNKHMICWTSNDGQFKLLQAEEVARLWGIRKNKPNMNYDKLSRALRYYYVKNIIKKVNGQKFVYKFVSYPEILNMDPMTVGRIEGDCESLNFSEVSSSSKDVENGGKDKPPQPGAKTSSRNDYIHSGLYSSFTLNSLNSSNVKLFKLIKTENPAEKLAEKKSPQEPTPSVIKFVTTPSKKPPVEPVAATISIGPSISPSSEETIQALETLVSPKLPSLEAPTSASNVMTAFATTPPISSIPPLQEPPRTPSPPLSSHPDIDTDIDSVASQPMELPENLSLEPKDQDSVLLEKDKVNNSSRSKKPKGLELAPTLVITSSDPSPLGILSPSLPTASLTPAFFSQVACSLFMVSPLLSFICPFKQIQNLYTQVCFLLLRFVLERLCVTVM
# Outline: as §1
# ETV1 = ETV1 (Homo sapiens, UniProt P50549 1-477)
# Chain of ETV1 (P50549 whole entry): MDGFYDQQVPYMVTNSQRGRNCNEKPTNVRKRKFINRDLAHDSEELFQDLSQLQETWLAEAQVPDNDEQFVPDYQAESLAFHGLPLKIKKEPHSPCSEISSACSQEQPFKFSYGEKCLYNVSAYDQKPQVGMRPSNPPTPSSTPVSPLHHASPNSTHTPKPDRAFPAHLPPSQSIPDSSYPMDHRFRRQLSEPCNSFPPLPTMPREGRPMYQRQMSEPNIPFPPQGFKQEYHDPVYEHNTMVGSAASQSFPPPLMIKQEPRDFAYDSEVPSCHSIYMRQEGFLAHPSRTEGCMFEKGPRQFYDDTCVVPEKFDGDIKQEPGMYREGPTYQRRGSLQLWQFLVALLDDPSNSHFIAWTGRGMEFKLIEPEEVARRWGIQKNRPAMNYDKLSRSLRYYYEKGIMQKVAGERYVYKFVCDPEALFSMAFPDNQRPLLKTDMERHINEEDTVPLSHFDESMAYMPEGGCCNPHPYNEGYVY
# Outline: as §1
# ERF = target: T8, ERF (Homo sapiens, UniProt P50548 1-548)
# T8 sequence: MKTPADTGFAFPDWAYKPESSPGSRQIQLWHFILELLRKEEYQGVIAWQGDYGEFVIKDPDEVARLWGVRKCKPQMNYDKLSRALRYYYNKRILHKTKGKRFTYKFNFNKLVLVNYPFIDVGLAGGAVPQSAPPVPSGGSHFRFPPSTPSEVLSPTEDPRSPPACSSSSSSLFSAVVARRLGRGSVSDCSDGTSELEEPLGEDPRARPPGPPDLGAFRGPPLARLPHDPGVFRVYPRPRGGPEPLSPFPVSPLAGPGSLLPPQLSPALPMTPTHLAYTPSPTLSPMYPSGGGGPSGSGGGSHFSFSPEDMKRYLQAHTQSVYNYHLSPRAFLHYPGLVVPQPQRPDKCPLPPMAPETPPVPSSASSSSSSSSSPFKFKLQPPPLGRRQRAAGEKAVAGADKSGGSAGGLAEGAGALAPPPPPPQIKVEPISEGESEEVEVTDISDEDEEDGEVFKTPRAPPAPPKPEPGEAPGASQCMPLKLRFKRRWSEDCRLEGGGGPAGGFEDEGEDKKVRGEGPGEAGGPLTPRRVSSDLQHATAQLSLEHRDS
# Outline: as §1
# ETV3L = target: T9, ETV3L (Homo sapiens, UniProt Q6ZN32 1-361)
# T9 sequence: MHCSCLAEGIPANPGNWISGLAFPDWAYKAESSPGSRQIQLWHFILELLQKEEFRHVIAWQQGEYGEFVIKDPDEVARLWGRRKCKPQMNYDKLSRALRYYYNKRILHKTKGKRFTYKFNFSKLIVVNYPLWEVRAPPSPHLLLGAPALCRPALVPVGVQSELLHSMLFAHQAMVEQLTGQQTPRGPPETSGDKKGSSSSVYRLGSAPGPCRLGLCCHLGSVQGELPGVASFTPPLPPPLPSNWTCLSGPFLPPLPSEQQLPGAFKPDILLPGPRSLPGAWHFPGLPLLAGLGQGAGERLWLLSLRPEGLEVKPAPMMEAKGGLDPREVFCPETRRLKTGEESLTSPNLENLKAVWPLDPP
# Outline: as §1
# SPDEF = target: T10, SPDEF (Homo sapiens, UniProt O95238 1-335)
# T10 sequence: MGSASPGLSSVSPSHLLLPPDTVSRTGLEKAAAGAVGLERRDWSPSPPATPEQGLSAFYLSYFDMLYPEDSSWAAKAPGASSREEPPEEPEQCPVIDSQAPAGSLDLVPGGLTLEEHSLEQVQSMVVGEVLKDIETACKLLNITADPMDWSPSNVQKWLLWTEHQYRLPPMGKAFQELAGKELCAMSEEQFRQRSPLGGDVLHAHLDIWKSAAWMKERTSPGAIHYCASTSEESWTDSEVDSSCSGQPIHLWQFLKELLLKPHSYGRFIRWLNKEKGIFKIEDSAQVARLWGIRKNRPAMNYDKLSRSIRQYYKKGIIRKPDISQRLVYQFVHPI
# Outline: as §1
# ETV7 = target: T11, ETV7 (Homo sapiens, UniProt Q9Y603 1-341)
# T11 sequence: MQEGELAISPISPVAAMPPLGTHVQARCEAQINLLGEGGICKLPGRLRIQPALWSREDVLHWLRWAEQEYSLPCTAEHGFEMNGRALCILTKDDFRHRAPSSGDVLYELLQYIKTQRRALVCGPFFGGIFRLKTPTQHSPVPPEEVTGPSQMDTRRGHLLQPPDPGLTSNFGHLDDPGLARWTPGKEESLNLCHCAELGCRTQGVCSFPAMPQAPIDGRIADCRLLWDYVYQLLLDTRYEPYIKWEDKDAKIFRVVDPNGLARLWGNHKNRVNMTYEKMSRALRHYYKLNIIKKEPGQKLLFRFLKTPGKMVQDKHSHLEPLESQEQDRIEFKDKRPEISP
# Outline: as §1
# ETV3 = target: T12, ETV3 (Homo sapiens, UniProt P41162-2 1-143)
# T12 sequence: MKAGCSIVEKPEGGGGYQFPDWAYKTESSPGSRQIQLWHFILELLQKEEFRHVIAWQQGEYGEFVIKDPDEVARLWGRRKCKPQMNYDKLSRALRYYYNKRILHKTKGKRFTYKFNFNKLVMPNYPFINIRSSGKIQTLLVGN
# Outline: as §1
# ETV6 = ETV6 (Homo sapiens, UniProt P41212 1-452)
# Chain of ETV6 (P41212 whole entry): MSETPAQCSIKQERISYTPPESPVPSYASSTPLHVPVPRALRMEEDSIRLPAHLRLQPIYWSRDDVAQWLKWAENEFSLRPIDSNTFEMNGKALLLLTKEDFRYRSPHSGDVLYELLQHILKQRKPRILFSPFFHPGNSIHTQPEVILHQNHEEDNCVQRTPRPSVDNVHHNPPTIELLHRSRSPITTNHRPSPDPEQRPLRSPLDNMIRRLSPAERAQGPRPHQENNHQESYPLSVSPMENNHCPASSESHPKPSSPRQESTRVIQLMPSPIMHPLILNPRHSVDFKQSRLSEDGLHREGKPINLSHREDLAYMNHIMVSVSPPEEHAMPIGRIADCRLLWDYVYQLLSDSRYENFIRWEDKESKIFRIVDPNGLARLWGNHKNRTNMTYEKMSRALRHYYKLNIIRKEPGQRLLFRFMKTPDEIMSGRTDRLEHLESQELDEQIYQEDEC
# Outline: as §1
sequence,measurement,setting,value
CTTAAG,binding signal,ELK1,"1.11 fold enrichment (6-mer frequency, TF over GST control)"
same,binding signal,GABPA,"1.13 fold enrichment (6-mer frequency, TF over GST control)"
same,binding signal,ERG,"1.09 fold enrichment (6-mer frequency, TF over GST control)"
same,binding signal,ELF1,"1.09 fold enrichment (6-mer frequency, TF over GST control)"
same,binding signal,EHF,"1.1 fold enrichment (6-mer frequency, TF over GST control)"
same,binding signal,SPIB,"1.11 fold enrichment (6-mer frequency, TF over GST control)"
same,binding signal,ELK3,"1.03 fold enrichment (6-mer frequency, TF over GST control)"
same,binding signal,SPIC,"1.1 fold enrichment (6-mer frequency, TF over GST control)"
same,binding signal,ELF4,"1.07 fold enrichment (6-mer frequency, TF over GST control)"
same,binding signal,ELK4,"1.06 fold enrichment (6-mer frequency, TF over GST control)"
same,binding signal,ETV1,"1.1 fold enrichment (6-mer frequency, TF over GST control)"
same,binding signal,ERF,"1.07 fold enrichment (6-mer frequency, TF over GST control)"
same,binding signal,ETV3L,"1.08 fold enrichment (6-mer frequency, TF over GST control)"
same,binding signal,SPDEF,"1.04 fold enrichment (6-mer frequency, TF over GST control)"
same,binding signal,ETV7,"1.04 fold enrichment (6-mer frequency, TF over GST control)"
same,binding signal,ETV3,"1.13 fold enrichment (6-mer frequency, TF over GST control)"
same,binding signal,ETV6,"1.03 fold enrichment (6-mer frequency, TF over GST control)"
